Assay [1] has as its system Plasmodium falciparum Sir2 (PF13_0152, Sir2A). Nature of the assay: pfSir2 binders on small-molecule microarrays, primary screen, biochemical, small-molecule microarray, 635 nm fluorescence (AID 1098).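 Note: score merges spot fluorescence intensity with its signal-to-noise ratio.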 The conditions noted are these: small-molecule microarray binding, fluorescence 635 nm; higher = more signal.
A short description of assay [2]: small-molecule microarray binders of probe aDKK1, primary screen, biochemical, biotinylated probe, 635/667 nm fluorescence (AID 1099).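 Note: score merges 667nm spot fluorescence with signal to noise across triplicate slides.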 The conditions noted are these: higher = more signal.
Assay [3] is described as follows: small-molecule microarray binders of probe aCHRDL2, primary screen, biochemical, biotinylated probe, 635/667 nm fluorescence (AID 1100). The note with it: higher = more signal.
Assay [4] in a line: splicing luciferase reporter signal modulators, primary screen, spliceosome inhibition project, cell-based, HEK293, splice +/- reporter (AID 1101).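 Note: HEK293 cells carrying a splicing-competent luciferase reporter gene; test concentration not given here.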 The note with it: luminescence, 24 h, higher = more signal, called active from +8 up or from −8 down. For orientation: Reporter assays use an easily measured gene product as a stand-in for the process of interest.
The target of assay [5] is Fibroblast growth factor 10 (Homo sapiens) (UniProt O15520). Briefly: FGF10 binders on small-molecule microarrays, primary screen, biochemical, small-molecule microarray, 635 nm fluorescence (AID 1102). The conditions noted are these: FGF10 binding, fluorescence 635 nm, higher = more signal.
In assay [6] the test system is glycogen synthase kinase-3 (GSK3A per assay name; protocol says GSK3B). Nature of the assay: GSK3 binders on small-molecule microarrays, primary screen, biochemical, small-molecule microarray, 635 nm fluorescence, GSK3A (AID 1103). Note: the record names both GSK3A and GSK3B. The conditions noted are these: small-molecule microarray binding, fluorescence 635 nm; higher = more signal.
Assay [7] has as its target Epidermal growth factor receptor (Homo sapiens) (UniProt P00533). Briefly: EGFR binders on small-molecule microarrays, primary screen, biochemical, small-molecule microarray, 635 nm fluorescence (AID 1104).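 Note: score merges 667 nm emission intensity with spot signal to noise over triplicate slides.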 The conditions noted are these: EGFR binding, higher = more signal.
The target in assay [8] is Follistatin-related protein 3 (Homo sapiens) (UniProt O95633). Briefly: FSTL3 binders on small-molecule microarrays, primary screen, biochemical, small-molecule microarray, 635 nm fluorescence (AID 1105).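 Note: score merges emission near 667 nm and signal to noise per printed spot across three slides.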 The note with it: FSTL3 binding, higher = more signal.
Assay [9] has as its target Dickkopf-related protein 1 (Homo sapiens) (UniProt O94907). Nature of the assay: DKK1 binders on small-molecule microarrays, primary screen, biochemical, small-molecule microarray, 635 nm fluorescence scan (AID 1106).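 Note: score merges emission near 667 nm with signal to noise over three replicate slides.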 The note with it: DKK1 binding, higher = more signal.
Assay [10] deals with Inhibin beta A chain (activin A). Briefly: INHBA (activin A) binders on microarrays, primary screen, biochemical, small-molecule microarray, 635 nm fluorescence scan (AID 1107).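 Note: mouse activin A protein probed at 4.33 µg/mL on printed slides; score merges bound-protein fluorescence near 667 nm with spot signal-to-noise.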 The conditions noted are these: small-molecule microarray binding, higher = more signal.
Assay [11] relates to Human papillomavirus type 1a protein E7 (residues 44-93). Nature of the assay: HPV1a E7 fragment binders on microarrays, primary screen, biochemical, small-molecule microarray, residues 44-93, 635 nm fluorescence (AID 1108).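 Note: E7 fragment applied at 1 µg/mL in TBST for 1 h at 4 C; score combines spot fluorescence with its signal to noise ratio.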 The note with it: small-molecule microarray binding, fluorescence 635 nm; higher = more signal.
Assay [12] in a line: modulators of HCV replicon luciferase signal, primary screen, HCV replication inhibitor project, Huh7 cells, luciferase reporter (AID 1109).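 Note: huh7 hepatoma cells harbouring a luciferase neomycin HCV replicon reporter; luciferase luminescence as measure of HCV replicon replication; test concentration not given here.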 The conditions noted are these: 48 h, higher = more signal. In general terms: A replicon is a self-replicating genome or part of one, used to study replication in cells.
In assay [13] the target is Left-right determination factor 2 (Homo sapiens) (UniProt O00292). Briefly: LEFTY2 binders on small-molecule microarrays, primary screen, biochemical, small-molecule microarray, 635 nm fluorescence scan (AID 1110). The conditions noted are these: LEFTY2 binding, higher = more signal.
Assay [14] deals with Calmodulin-1 (Homo sapiens) (UniProt P0DP23). Nature of the assay: CALM1 binders on microarrays, EGTA buffer, profiling panel, biochemical, small-molecule microarray, Cy5-labelled CALM1 (AID 1111).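 Note: labelled calmodulin applied in Tris saline Tween buffer holding calcium plus EGTA and DTT.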 The conditions noted are these: Cy5-CALM1 binding fluorescence, higher = more signal.
Assay [15] shares this target. Nature of the assay: calcium-bound CALM1 binders on microarrays, profiling panel, artefact control for SMM control-protein annotation, biochemical, small-molecule microarray, Cy5-labelled CALM1, plus calcium (AID 1112).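 Note: score merges spot fluorescence with signal to noise from triplicate slides.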 The conditions noted are these: Cy5-CALM1 binding fluorescence, higher = more signal.
A short description of assay [16]: small-molecule microarray binders of probe aWnt5a, primary screen, biochemical, biotinylated probe, 635/667 nm fluorescence (AID 1113).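 Note: score merges 667 nm fluorescence intensity with signal-to-noise per printed feature.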 The conditions noted are these: higher = more signal.
A short description of assay [17]: small-molecule microarray binders of probe aShh, primary screen, biochemical, biotinylated probe, 635/667 nm fluorescence (AID 1114).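 Note: probe is biotin-labelled aShh protein from a stem cell growth factor screen; measures binding of labelled protein to compounds printed on the slide; score merges feature fluorescence at 667 nm with signal-to-noise.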 The note with it: higher = more signal.
A short description of assay [18]: small-molecule microarray binders of probe aNog, primary screen, biochemical, biotinylated probe, 635/667 nm fluorescence (AID 1115).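 Note: probe is biotinylated aNog protein used at 0.15 µg/mL for 1 h at 4 C; z-score combines 667 nm fluorescence of each spot with its signal to noise.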 The conditions noted are these: higher = more signal.
Assay [19] concerns the target Torsin-1A-interacting protein 1 (Homo sapiens) (UniProt Q5JTV8). Briefly: LAP1 binders from COS7 cell lysate, primary screen, small-molecule microarray, 635/667 nm fluorescence (AID 1116). The conditions noted are these: COS7-hLAP1 lysate binding, 635 nm fluorescence, higher = more signal.
In assay [20] the target is Alpha-bungarotoxin (Bungarus multicinctus) (UniProt P60615). Briefly: alpha-bungarotoxin binders on microarray, profiling panel, artefact control for SMM control protein annotation, biochemical, small-molecule microarray, Alexa647 label, 635/667 nm fluorescence (AID 1117). The note with it: alpha-BTX-A647 binding fluorescence, higher = more signal.

Calls of active or inactive are those of the source.

Left-right determination factor 2 (Homo sapiens), sequence (O00292 whole entry, looked up): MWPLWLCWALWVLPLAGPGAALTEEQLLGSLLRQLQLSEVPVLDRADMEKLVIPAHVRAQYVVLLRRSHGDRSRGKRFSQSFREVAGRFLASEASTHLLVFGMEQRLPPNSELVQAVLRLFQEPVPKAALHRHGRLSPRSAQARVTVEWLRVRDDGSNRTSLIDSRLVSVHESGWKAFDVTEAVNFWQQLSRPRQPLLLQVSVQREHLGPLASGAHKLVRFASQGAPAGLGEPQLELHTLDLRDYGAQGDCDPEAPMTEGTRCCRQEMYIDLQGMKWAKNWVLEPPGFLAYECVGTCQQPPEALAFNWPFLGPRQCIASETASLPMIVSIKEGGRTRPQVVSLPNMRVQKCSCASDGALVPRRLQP
Epidermal growth factor receptor (Homo sapiens), sequence (P00533 whole entry, looked up): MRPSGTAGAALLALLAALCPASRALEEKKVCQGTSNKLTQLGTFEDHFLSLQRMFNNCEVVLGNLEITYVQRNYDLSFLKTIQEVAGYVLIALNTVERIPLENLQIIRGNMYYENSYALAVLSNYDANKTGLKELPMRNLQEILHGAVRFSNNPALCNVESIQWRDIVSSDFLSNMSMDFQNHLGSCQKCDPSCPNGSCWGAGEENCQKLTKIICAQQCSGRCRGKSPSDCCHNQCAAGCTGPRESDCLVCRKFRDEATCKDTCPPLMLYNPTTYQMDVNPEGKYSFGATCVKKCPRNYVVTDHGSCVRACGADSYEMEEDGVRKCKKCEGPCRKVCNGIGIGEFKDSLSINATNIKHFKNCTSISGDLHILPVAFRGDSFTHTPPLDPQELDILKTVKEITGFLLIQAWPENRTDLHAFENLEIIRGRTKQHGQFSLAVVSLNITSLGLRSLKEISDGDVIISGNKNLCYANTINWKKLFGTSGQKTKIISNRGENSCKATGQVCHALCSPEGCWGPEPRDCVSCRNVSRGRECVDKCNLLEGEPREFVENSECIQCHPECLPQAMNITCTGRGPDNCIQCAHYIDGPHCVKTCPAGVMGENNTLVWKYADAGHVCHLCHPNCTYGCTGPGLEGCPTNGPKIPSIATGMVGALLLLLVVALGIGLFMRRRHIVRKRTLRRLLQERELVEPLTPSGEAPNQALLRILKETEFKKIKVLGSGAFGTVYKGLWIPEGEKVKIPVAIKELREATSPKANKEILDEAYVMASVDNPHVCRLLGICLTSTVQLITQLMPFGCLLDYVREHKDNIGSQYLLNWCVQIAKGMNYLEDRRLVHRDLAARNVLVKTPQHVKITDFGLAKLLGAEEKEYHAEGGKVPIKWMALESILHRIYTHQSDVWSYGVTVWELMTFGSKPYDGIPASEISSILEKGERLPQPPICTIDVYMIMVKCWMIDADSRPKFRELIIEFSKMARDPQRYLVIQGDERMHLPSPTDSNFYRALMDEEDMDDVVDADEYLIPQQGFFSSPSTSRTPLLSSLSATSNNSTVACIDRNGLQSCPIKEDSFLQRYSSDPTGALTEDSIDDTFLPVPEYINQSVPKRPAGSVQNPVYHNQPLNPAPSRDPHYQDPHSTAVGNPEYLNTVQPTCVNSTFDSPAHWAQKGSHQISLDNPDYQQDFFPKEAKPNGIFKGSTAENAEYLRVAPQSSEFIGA
Dickkopf-related protein 1 (Homo sapiens), sequence (O94907 whole entry, looked up): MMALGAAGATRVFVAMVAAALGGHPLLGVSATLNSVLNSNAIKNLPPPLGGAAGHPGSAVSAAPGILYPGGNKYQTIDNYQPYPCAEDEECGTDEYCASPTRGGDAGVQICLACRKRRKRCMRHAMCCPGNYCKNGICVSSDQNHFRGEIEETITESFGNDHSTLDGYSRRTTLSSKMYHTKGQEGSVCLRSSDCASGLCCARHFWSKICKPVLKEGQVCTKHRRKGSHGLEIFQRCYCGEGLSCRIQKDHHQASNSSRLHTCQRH
Follistatin-related protein 3 (Homo sapiens), sequence (O95633 whole entry, looked up): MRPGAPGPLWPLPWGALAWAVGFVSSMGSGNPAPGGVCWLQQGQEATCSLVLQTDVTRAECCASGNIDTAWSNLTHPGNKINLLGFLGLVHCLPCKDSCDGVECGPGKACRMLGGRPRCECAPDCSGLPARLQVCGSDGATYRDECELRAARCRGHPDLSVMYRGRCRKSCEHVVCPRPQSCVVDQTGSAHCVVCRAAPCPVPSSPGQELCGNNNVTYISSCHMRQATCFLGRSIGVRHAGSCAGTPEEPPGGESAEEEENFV
Torsin-1A-interacting protein 1 (Homo sapiens), sequence (Q5JTV8 whole entry, looked up): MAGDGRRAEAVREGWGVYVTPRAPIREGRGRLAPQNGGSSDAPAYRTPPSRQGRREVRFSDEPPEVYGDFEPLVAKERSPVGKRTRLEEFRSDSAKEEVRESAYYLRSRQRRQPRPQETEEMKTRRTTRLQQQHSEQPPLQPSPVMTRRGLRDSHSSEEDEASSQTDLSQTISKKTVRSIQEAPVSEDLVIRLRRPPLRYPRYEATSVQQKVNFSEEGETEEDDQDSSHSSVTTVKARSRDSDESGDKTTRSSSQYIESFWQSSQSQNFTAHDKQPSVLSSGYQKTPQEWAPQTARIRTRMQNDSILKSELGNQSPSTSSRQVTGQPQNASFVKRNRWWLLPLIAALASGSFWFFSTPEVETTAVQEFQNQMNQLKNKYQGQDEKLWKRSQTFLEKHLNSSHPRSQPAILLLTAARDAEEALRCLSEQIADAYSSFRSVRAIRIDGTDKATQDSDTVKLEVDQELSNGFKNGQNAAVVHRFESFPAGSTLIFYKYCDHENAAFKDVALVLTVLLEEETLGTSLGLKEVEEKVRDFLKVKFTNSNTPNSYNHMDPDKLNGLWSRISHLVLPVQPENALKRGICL
Fibroblast growth factor 10 (Homo sapiens), sequence (O15520 whole entry, looked up): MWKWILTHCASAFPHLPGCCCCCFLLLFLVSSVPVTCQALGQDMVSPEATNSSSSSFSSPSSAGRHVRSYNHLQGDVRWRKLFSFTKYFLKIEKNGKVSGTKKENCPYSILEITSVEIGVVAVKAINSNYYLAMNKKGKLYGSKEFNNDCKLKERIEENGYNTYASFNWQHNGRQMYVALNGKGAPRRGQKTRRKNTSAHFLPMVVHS
Alpha-bungarotoxin (Bungarus multicinctus), sequence (P60615 whole entry, looked up): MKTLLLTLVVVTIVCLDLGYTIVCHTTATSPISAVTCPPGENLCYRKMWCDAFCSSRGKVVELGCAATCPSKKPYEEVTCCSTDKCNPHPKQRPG

As to `COCCCNC(=O)[C@@]1(CCC(=O)OC(C)(C)C)COC(c2ccc(OCCCO)cc2)=N1`, the composite z-score in assay [1] was 1.64; in assay [2], 0.117; in assay [3] it was 0.523; in assay [5] it was 0.693; in assay [6], 0.986; in assay [7], -0.106. For the same compound, the composite z-score in assay [8] is 0.219; in [9] it was -0.0833; in [10], 0.64; in [11], 1.48; in assay [13], -0.148; in [14], -0.664. Further, the composite z-score was -0.0486 in [15]; -0.124 in assay [16]; -0.0169 in assay [17]; -0.603 in assay [18]; 2.01 in [19]; 0.778 in assay [20]. The z-score is -1.09 (inactive) in assay [4] and -1.11 in [12].

Turning to `COCCOC(=O)N1C(=O)[C@@]2(c3cc(C#CCCO)ccc31)[C@H](c1ccccc1OCCO)N1[C@H](c3ccccc3)[C@H](c3ccccc3)OC(=O)[C@H]1[C@@H]2C(N)=O`, the composite z-score in [1] is 1.3; in assay [2] it was -0.154; in assay [3] it was 0.0318; in assay [5] it was 1.19; in assay [6], 1.21; in [7], 0.312. Moreover, the composite z-score is 1.05 in assay [8]; 0.433 in assay [9]; -0.0938 in assay [10]; 1.41 in [11]; 0.416 in assay [13]; 1.25 in assay [14]. The composite z-score is -0.0732 in assay [15]; 0.002 in [16]; 0.0204 in assay [17]; -0.467 in assay [18]; 0.606 in [19]; 1.23 in [20]. The figures for the z-score in assay [4] and in assay [12] were -1.51 (inactive) and -1.64, respectively.

With `C=C(COC)C(=O)CC[C@H](OC(=O)c1cccnc1)c1ccc(OCCO)cc1`, the composite z-score in assay [1] is 0.745; in assay [2], -0.163; in [3] it was -0.139; in [5], 1.08; in assay [6] it was 0.538; in assay [7] it was 0.163. In addition, the composite z-score was 1.03 in [8]; 0.624 in [9]; 0.472 in [10]; 1.27 in [11]; 0.65 in assay [13]; -0.395 in assay [14]. In addition, the composite z-score was -1.33 in [15]; -0.176 in assay [16]; -0.379 in assay [17]; -0.0762 in assay [18]; 2.53 in assay [19]; 0.994 in assay [20]. Further, the z-score in assay [4] is -0.319 (inactive); in assay [12] it was -0.345.

`[N-]=[N+]=NCc1ccccc1[C@@H]1OC(c2ccc(OCCCO)cc2)=N[C@]1(Cc1ccccc1N=[N+]=[N-])C(=O)O`: the composite z-score in assay [1] is 1.45; in [2], 1.35; in assay [3] it was 1.11; in assay [5] it was 1.15; in assay [6], 1.26; in [7], 0.268. The composite z-score in [8] was 1.03; in [9] it was -0.075; in [10], 0.848; in assay [11], 0.98; in [13], -0.0061; in assay [14], 1.4. In addition, the composite z-score in assay [15] came to 0.774; in [16] it was 0.496; in [17] it was 0.541; in assay [18], 1.7; in assay [19], 0.697; in [20], 1.55. The z-score in assay [4] is -1.48 (inactive); in assay [12] it was -0.909.

As for `O=C(NCc1ccccc1)[C@@H]1c2ccccc2C(=O)N(Cc2ccc(OC(F)(F)F)cc2)[C@H]1c1ccc(CO)cc1`, the composite z-score was 1.34 in assay [1]; 0.658 in assay [2]; -0.0614 in assay [3]; -0.354 in [5]; 0.37 in [6]; -0.942 in [7]. Further, the composite z-score in assay [8] was -0.88; in assay [9], -0.808; in assay [10], -0.187; in [11], 0.259; in assay [13] it was -0.725; in assay [14], -0.437. In addition, the composite z-score in [15] is 0.284; in assay [16] it was -0.0735; in assay [17], -0.0813; in assay [18], 0.868; in assay [19], 1.15; in assay [20], -0.0863. Further, the z-score in assay [4] was -1.19 (inactive); in assay [12], -1.1.

These data come from PubChem BioAssay.
